In PubChem BioAssay:
Active and inactive are the calls of the source. Unless noted, how the calls were made is not given here.

Experiments:
[1] = test system: Wnt5a (protein binding on small-molecule microarray); test: small molecules binding Wnt5a protein – biophysical, small-molecule microarray, 635/667 nm fluorescence, primary screen (AID 1142); details: 635 nm fluorescence, higher = more signal;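 further: fluorescence read at 667 nm with signal to noise per printed feature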
[2] = ATP-based viability of Huh7 replicon cells – cell-based, CellTiter-Glo luminescence, basal, 48 h, cytotoxicity control for HCV replication inhibitor project, primary screen (AID 1143); details: higher = more signal, called active from +8 up or from −8 down;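 further: Huh7 hepatoma cells carrying a hepatitis C replication reporter with no stimulus; test concentration not given here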
[3] = Pseudomonas biofilm growth suppression – PAO1 strain, BacTiter-Glo luminescence, LB-PBS, primary screen (AID 1144); details: P. aeruginosa PAO1 biofilm, 12 h, higher = more signal
[4] = basal CRE-LacZ reporter activity in PC12 – cell-based, unstimulated, primary screen (AID 1145); details: no forskolin, luminescence, 4.5 h, higher = more signal, called active from +8 up or from −8 down
[5] = forskolin-driven CRE-LacZ activity in PC12 – cell-based, CRE-LacZ reporter, forskolin-stimulated, primary screen (AID 1146); details: luminescence, 4.5 h, higher = more signal, called active from +8 up or from −8 down;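 further: PC12 cells with 6xCRE LacZ reporter stimulated by forskolin 10 µM; beta-galactosidase reporter signal reflecting CREB driven transcription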
[6] = biological target: Streptavidin (Streptomyces avidinii) (UniProt P22629); test: compounds binding control protein streptavidin – biophysical, small-molecule microarray, 635/667 nm fluorescence, artefact control for SMM compound annotation, primary screen (AID 1147); details: higher = more signal;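 further: signal reflects streptavidin binding to arrayed compounds as a control protein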
Chain of Streptavidin (Streptomyces avidinii) (P22629 whole entry, looked up): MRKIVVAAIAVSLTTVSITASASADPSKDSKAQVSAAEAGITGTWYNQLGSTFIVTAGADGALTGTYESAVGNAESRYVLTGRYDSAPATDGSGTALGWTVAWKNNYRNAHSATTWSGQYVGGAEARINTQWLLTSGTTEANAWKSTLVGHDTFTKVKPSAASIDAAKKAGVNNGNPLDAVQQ

[7] = probe aInhba binding on compound microarray – biochemical, small-molecule microarray, 635/667 nm fluorescence, primary screen (AID 1148); details: higher = more signal;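 further: score merges 667nm spot fluorescence with signal-to-noise for antibody binding to printed compounds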
Torsin-1A (Homo sapiens) [8] = biological target: Torsin-1A (Homo sapiens) (UniProt O14656); test: TOR1A wild-type binding on microarray – cell lysate, small-molecule microarray, lysate, 635/667 nm, primary screen (AID 1149); details: COS7 hTOR1A-WT lysate, 635 nm fluorescence, higher = more signal
Chain of Torsin-1A (Homo sapiens) (O14656 whole entry, looked up): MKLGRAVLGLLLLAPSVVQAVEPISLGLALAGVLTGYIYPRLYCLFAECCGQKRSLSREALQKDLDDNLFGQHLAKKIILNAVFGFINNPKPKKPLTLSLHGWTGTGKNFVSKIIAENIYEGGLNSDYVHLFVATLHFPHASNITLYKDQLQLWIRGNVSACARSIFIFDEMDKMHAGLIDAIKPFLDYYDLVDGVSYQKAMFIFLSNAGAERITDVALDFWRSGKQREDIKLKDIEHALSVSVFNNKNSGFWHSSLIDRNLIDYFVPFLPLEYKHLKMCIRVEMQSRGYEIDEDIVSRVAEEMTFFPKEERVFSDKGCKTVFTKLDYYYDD

Torsin-1A (Homo sapiens) [9] = biological target: Torsin-1A (Homo sapiens) (UniProt O14656); test: torsin A mutant lysate binding on microarrays – cell lysate, small-molecule microarray, COS7 lysate, 635/667 nm fluorescence, primary screen (AID 1150); details: COS7 hTOR1A mutant lysate, 635 nm fluorescence, higher = more signal;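 further: score pools 667 nm emission and signal to noise measuring lysate protein binding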
[10] = test system: Sonic hedgehog protein (Shh); test: Sonic hedgehog microarray binding compounds – biochemical, small-molecule microarray, 635/667 nm fluorescence, primary screen (AID 1151); details: 635 nm fluorescence, higher = more signal;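 further: Shh protein binding to compounds spotted on small-molecule microarray slides; score combines spot fluorescence intensity with signal-to-noise across triplicate slides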
[11] = optical density shifts of acrAB sulA E. coli – strain DRC41, OD650, 48 h, E. coli filamentation inducer project, primary screen (AID 1152); details: higher = more signal, called active from +8 up or from −8 down;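 further: E. coli MC1000 strain DRC41 lacking acrAB efflux pump and sulA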
[12] = probe aLefty1 binding on compound microarray – biochemical, small-molecule microarray, 635/667 nm fluorescence, primary screen (AID 1153); details: higher = more signal;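 further: score merges spot fluorescence with signal-to-noise ratio from the scanned slide images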
[13] = plasmodial surface anion channel blockers, osmotic lysis – cell-based, P. falciparum Indochina, OD700, 1 h, primary screen (AID 1154); details: P. falciparum Indochina infected RBC osmotic lysis, higher = more signal, called active from +8 up or from −8 down
[14] = plasmodial surface anion channel blockers, osmotic lysis – cell-based, P. falciparum Indochina, OD700, 2 h, primary screen (AID 1155);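 further: lysis reports solute entry through the parasite surface anion channel PSAC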; details: P. falciparum Indochina infected erythrocytes, higher = more signal, called active from +8 up or from −8 down
[15] = changes in parasitized red cell lysis, either direction – P. falciparum Indochina, OD700, 3 h, PSAC antagonist project, primary screen (AID 1156); details: P. falciparum-infected erythrocytes, osmotic lysis, higher = more signal, called active from +8 up or from −8 down
[16] = plasmodial surface anion channel blockers, osmotic lysis – cell-based, P. falciparum Indochina, OD700, 18 h, primary screen (AID 1157); details: P. falciparum Indochina infected erythrocytes, osmotic lysis OD700, 18 h; higher = more signal, called active from +8 up or from −8 down
[17] = S6 kinase pathway phospho-S6 level changes – cell-based, A549, cytoblot, luminescence, serum-stimulated, primary screen (AID 1158); details: 5 h, higher = more signal;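 further: serum-stimulated A549 lung adenocarcinoma cells; signal is phosphorylated S6 detected by cytoblot immunostaining with HRP secondary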
[18] = biological target: NADPH oxidase 2 (Homo sapiens) (UniProt P04839); test: compounds shifting NOX2 Amplex Red fluorescence – cell-based, HEK293-NOX2, PMA-stimulated, NOX inhibitor project, primary screen (AID 1159); details: 45 min, higher = more signal, called active from +8 up or from −8 down; further: test concentration not given here
Chain of NADPH oxidase 2 (Homo sapiens) (P04839 whole entry, looked up): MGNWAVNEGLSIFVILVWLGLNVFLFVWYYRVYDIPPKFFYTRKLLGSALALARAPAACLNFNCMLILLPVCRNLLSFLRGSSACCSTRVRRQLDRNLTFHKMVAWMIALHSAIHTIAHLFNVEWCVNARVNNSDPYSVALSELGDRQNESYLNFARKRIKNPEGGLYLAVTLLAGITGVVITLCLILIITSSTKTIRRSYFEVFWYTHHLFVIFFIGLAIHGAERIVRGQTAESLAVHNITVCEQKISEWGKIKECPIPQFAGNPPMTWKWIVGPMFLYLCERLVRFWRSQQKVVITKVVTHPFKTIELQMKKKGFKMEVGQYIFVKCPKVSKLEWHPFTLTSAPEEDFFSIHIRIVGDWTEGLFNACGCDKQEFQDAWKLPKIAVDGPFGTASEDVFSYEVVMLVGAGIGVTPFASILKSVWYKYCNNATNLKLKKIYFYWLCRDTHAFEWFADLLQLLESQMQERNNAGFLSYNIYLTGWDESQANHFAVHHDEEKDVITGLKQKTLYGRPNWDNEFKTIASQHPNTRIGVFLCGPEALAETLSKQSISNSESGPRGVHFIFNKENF

[19] = biological target: NADPH oxidase 4 (Homo sapiens) (UniProt Q9NPH5); test: compounds shifting NOX4 Amplex Red fluorescence – cell-based, HEK293-NOX4, tetracycline-induced, NOX inhibitor project, primary screen (AID 1160); details: HEK293-NOX4, Amplex Red H2O2 fluorescence, 45 min; higher = more signal, called active from +8 up or from −8 down
Chain of NADPH oxidase 4 (Homo sapiens) (Q9NPH5 whole entry, looked up): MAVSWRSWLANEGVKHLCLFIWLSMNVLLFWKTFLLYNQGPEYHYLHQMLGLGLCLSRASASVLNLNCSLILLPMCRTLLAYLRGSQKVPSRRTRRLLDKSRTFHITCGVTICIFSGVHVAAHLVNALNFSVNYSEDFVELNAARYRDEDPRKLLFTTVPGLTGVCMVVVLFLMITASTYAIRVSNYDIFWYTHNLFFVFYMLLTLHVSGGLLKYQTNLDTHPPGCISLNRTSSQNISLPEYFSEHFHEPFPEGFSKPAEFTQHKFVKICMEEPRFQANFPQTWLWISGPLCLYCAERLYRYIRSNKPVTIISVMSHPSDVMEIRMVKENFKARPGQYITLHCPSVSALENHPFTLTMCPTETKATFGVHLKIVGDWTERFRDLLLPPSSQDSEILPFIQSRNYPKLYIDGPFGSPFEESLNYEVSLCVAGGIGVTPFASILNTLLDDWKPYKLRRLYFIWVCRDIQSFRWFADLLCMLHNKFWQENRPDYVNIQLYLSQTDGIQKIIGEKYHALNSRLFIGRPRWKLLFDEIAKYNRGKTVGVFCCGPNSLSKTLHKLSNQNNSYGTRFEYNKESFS

[20] = biological target: NADPH oxidase 5 (Homo sapiens) (UniProt Q96PH1); test: compounds shifting NOX5 Amplex Red fluorescence – cell-based, HEK293-NOX5, NOX inhibitor project, primary screen (AID 1161); details: HEK293-NOX5, ionomycin, 45 min, higher = more signal
Chain of NADPH oxidase 5 (Homo sapiens) (Q96PH1 whole entry, looked up): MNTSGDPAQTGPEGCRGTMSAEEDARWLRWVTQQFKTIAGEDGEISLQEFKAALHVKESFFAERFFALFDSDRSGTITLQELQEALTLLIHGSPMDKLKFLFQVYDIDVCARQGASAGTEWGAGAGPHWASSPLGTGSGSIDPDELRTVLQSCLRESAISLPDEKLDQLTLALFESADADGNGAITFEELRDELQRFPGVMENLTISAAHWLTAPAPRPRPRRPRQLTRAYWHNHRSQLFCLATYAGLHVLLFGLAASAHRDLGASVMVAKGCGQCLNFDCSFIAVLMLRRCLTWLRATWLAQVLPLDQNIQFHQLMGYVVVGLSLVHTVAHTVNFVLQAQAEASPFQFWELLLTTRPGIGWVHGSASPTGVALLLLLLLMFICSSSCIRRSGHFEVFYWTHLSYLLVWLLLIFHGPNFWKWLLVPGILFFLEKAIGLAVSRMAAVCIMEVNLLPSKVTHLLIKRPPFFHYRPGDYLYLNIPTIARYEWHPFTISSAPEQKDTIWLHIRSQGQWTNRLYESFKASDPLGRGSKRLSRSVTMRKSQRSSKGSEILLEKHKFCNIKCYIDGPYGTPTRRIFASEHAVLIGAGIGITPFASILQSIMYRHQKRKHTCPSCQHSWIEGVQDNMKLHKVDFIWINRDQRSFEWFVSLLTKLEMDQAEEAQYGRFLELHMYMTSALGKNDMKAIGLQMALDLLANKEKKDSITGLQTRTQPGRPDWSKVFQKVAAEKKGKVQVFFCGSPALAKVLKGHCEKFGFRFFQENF

| SMILES | composite z-score [1] | z-score [2] | z-score [3] | z-score [4] | z-score [5] | composite z-score [6] | composite z-score [7] | composite z-score (Torsin-1A (Homo sapiens) [8]) | composite z-score (Torsin-1A (Homo sapiens) [9]) | composite z-score [10] | z-score [11] | composite z-score [12] | z-score [13] | z-score [14] | z-score [15] | z-score [16] | z-score [17] | z-score [18] | z-score [19] | z-score [20] |
| --- | --- | --- | --- | --- | --- | --- | --- | --- | --- | --- | --- | --- | --- | --- | --- | --- | --- | --- | --- | --- |
| COC(=O)[C@@]1(Cc2ccccc2)[C@H]2c3cc(C(=O)N4CCCC4)n(Cc4ccc(OC(F)(F)F)cc4)c3C[C@H]2CN1C(=O)c1ccccc1 | 1.01 | -2.44 (inactive) | 0.0853 (inactive) | 2.49 (inactive) | 2.25 (inactive) | 1.64 | 1.08 | -0.429 | 0.969 | -1.44 | -2.11 (inactive) | 0.592 | 3.6 (inactive) | 1.2 (inactive) | 1.01 (inactive) | 1.35 (inactive) | -0.366 | 0.828 (inactive) | 1.34 (inactive) | 0.914 |
| CCN(CC)c1ccc(N2CC=CC34O[C@@H]5/C=C\CCCOC(=O)C5[C@H]3C(=O)N(CCCCCO)[C@@H]4C2=O)cc1 (stereo not given in full) | -0.704 | -0.119 (inactive) | 2.25 (inactive) | 0.605 (inactive) | 0.417 (inactive) | -1.45 | -0.211 | -2.51 | -1.91 | -0.155 | -1.06 (inactive) | -0.0479 | 1.03 (inactive) | 0.0039 (inactive) | -0.656 (inactive) | -0.28 (inactive) | -0.486 | 0.516 (inactive) | -0.21 (inactive) | 1.41 |
| CCOC(=O)C1=CC[C@@H](c2ccccc2)N(S(=O)(=O)c2ccc(C)cc2)[C@H]1C=C(C)C | 0.367 | -4.76 (inactive) | 0.514 (inactive) | -0.378 (inactive) | 0.807 (inactive) | 1.44 | 0.246 | 0.258 | 1.46 | 0.839 | -0.179 (inactive) | 0.129 | 2.27 (inactive) | 1.42 (inactive) | -0.627 (inactive) | 0.756 (inactive) | -0.459 | -0.0156 (inactive) | 1.39 (inactive) | 1.43 |
| CC1CC/C=C\[C@H]2OC34C=CCN(c5ccc(Cl)cc5)C(=O)[C@H]3N(C(CO)C(C)C)C(=O)[C@]4(C)C2C(=O)O1 (stereo not given in full) | -0.293 | 0.24 (inactive) | 0.971 (inactive) | 0.199 (inactive) | -0.27 (inactive) | -1.17 | -0.128 | 1.3 | 1.45 | 0.14 | -0.397 (inactive) | 0.188 | 2.3 (inactive) | 0.798 (inactive) | 0.647 (inactive) | 0.647 (inactive) | -0.631 | 1.86 (inactive) | -0.264 (inactive) | 2.39 |
| COc1cccc(C[C@H]2C[C@@H](CO[Si](C(C)C)(C(C)C)C(C)C)N3C(=O)[C@]4(C(C)=O)O[C@]23[C@H]2C(=O)N(C)C(=O)[C@H]24)c1 | 0.205 | -4.4 (inactive) | 0.0793 (inactive) | 1.62 (inactive) | 0.325 (inactive) | 0.636 | -0.008 | 0.0282 | 0.611 | 1.09 | -1.09 (inactive) | -0.0713 | 4.02 (inactive) | 0.867 (inactive) | -0.382 (inactive) | 0.702 (inactive) | -0.267 | 0.083 (inactive) | 0.451 (inactive) | 0.146 |
| [N-]=[N+]=Nc1ccccc1C[C@]1(C(=O)NCCN2CCOCC2)N=C(c2ccc(OCCCO)cc2)O[C@H]1c1ccccc1N=[N+]=[N-] | 0.682 | -3.68 (inactive) | -0.933 (inactive) | 0.573 (inactive) | -1.29 (inactive) | 0.678 | 0.726 | 0.818 | 0.954 | 0.926 | 1.11 (inactive) | 0.628 | 27.7 (active) | 23.2 (active) | 1.35 (inactive) | 4.41 (inactive) | 1.75 | -2.69 (inactive) | 0.686 (inactive) | -1.15 |
| O=C1O[C@H](c2ccccc2)[C@H](c2ccccc2)N2[C@H]1[C@@H](C(=O)N1CCCCCCC1)[C@]1(C(=O)Nc3ccccc31)[C@H]2c1ccc(O)cc1 | 2.61 | -1.21 (inactive) | 0.387 (inactive) | -0.0566 (inactive) | -0.599 (inactive) | 4.14 | 2.28 | 3.49 | 3.61 | 1.55 | -0.0491 (inactive) | 2.97 | 0.517 (inactive) | 0.435 (inactive) | -0.882 (inactive) | 0.19 (inactive) | -0.541 | -4.42 (inactive) | -1.03 (inactive) | -3.4 |
| O=C1CSC(c2cccc([N+](=O)[O-])c2)N1c1ccccc1 (stereo not given) | 0.0388 | -0.735 (inactive) | -0.249 (inactive) | -0.321 (inactive) | -0.567 (inactive) | -0.545 | -0.147 | 0.838 | 0.153 | 0.221 | 0.0188 (inactive) | 0.0163 | 0.0361 (inactive) | 0.111 (inactive) | 0.708 (inactive) | -0.139 (inactive) | -0.0619 | -0.276 (inactive) | -0.0621 (inactive) | 0.509 |
